Screening results: PubChem BioAssay, Broad Institute
C diff growth – C. difficile growth inhibition. Clostridium difficile clinical isolate growth, OD600, 24 h; active compounds read low. growth activity, negative = inhibition, % at 16 µg/mL (by protocol). actives 0.25% (n = 86,000);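 active means mean growth activity at or below -80% and every replicate also at or below -80%; inconclusive means mean at or below -80% but some replicate above -80%; inactive means mean growth activity above -80%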
T cruzi growth-1 – blocks T. cruzi growth in NIH3T3 culture; AID 624255; actives 5.9% (n = 77,000); inhibition, % at 8.34 µM; T. cruzi beta-gal in NIH3T3, GalScreen luminescence, 90 h;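 active means mean inhibition above about 93%, with at least 55% of replicates each passing it, limit read from the data, passing the limit was not always enough; inconclusive means only one of those two conditions holds; inactive means neither condition holds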
Pf Dd2 growth – inhibitors of Plasmodium falciparum Dd2 growth. P. falciparum Dd2 growth, SYBR Green, 72 h; active compounds read low. activity change, % at 10 µM. actives 2.3% (n = 94,000). AID 1159554; in the data active means activity change below about -80%; inconclusive means no clear call, values can overlap the other calls
T cruzi growth-2 – inhibitors of T. cruzi proliferation. shares compounds with T cruzi growth-1. T. cruzi beta-gal in NIH3T3, GalScreen luminescence, 90 h. inhibition, % at 8.35 µM. actives 72% (n = 5,600);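 active means mean replicate inhibition above about 95% and at least 55% of replicates individually reaching it, limit read from the data; inconclusive means only one of the two criteria is met; inactive means neither criterion is met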
T cruzi growth-3 – blocks T. cruzi growth in NIH3T3 host cells. inhibition, % at 2.09 µM. T. cruzi beta-gal in NIH3T3, GalScreen luminescence, 90 h. shares compounds with T cruzi growth-1. actives 21% (n = 5,600);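 active means mean inhibition above about 95%, with at least 55% of replicates also reaching it, limit read from the data; inconclusive means meets just one of the two conditions; inactive means meets neither condition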
3T3 cytotox – cytotoxicity in mouse NIH/3T3 fibroblasts | cytotoxicity (signal decrease), % at 8.35 µM | AID 651742 | NIH/3T3 viability, CellTiter-Glo ATP luminescence, 90 h | shares compounds with T cruzi growth-1 | actives 14% (n = 5,600);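 active means mean signal decrease across replicates above about 35% based on untreated-well scatter, with enough replicates individually passing, limit read from the data; inconclusive means no rule stated though some were filed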
NIH3T3 tox 2 – NIH/3T3 (mouse) viability loss; NIH/3T3 viability, CellTiter-Glo ATP luminescence, 90 h; inhibition, % at 24.9 µM; actives 56% (n = 5,600); shares compounds with T cruzi growth-1;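 active means mean loss of cell viability signal at or above a set limit, and enough replicates individually reaching it; inconclusive means meets only the mean limit or only the replicate share; inactive means meets neither condition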
A number is an active result; n = inactive; u = inconclusive; x = no result given. Hits are enriched below; roughly 6.7% of the tested compounds scored in any of these assays.

SMILES | C diff growth | T cruzi growth-1 | Pf Dd2 growth | T cruzi growth-2 | T cruzi growth-3 | 3T3 cytotox | NIH3T3 tox 2
C[C@H](CO)N1C[C@H](C)[C@H](CN(C)C(=O)Nc2cccc3ccccc23)OCCCC[C@H](C)Oc2ccc(NC(=O)Nc3ccccc3)cc2C1=O | n | n | n | x | x | x | x
CC(C)NC(=O)N1CCCCN2[C@@H](CO)[C@H](c3ccc(C#Cc4ccccc4)cc3)[C@@H]2C1 | n | 105.6 | n | 107.9 | n | n | 104.8
CCCN(C)C[C@@H]1OCCCC[C@@H](C)Oc2ccc(NC(=O)C3CCCCC3)cc2C(=O)N([C@@H](C)CO)C[C@@H]1C | n | n | n | x | x | x | x
C[C@@H]1CN([C@H](C)CO)S(=O)(=O)c2ccc(C#CC3CC3)cc2O[C@@H]1CN(C)Cc1ccccc1F | n | n | n | x | x | x | x
COc1ccc(CN(C)C[C@H]2Oc3ccc(NC(=O)c4ccncc4)cc3CC(=O)N([C@@H](C)CO)C[C@H]2C)cc1 | n | n | n | x | x | x | x
CS(=O)(=O)N1CC(=O)N2[C@H](C1)[C@@H](c1ccc(C#CCc3ccccc3)cc1)[C@@H]2CO | n | x | n | x | x | x | x
CN(C)CCCNC(=O)C[C@@H]1C=C[C@H](NS(=O)(=O)c2ccc(F)cc2)[C@H](CO)O1 | n | n | n | x | x | x | x
CCCC#Cc1ccc2c(c1)O[C@@H](CN(C)Cc1cncnc1)[C@H](C)CN([C@H](C)CO)S2(=O)=O | n | n | n | x | x | x | x
CCCC(=O)Nc1ccc2c(c1)C(=O)N(C)[C@H]1CC[C@@H](CC(=O)NCCc3ccccc3)O[C@H]1CO2 | n | n | n | x | x | x | x
C[C@@H]1CN([C@H](C)CO)C(=O)c2cc(NC(=O)CCC(F)(F)F)ccc2O[C@@H](C)CCCCO[C@H]1CN(C)Cc1ccc(C(=O)O)cc1 | n | n | n | x | x | x | x
Cc1ccc(S(=O)(=O)Nc2ccc3c(c2)C(=O)N([C@@H](C)CO)C[C@@H](C)[C@@H](CN(C)S(=O)(=O)c2ccccc2)OCCCC[C@@H](C)O3)cc1 | n | 108 | n | 110 | n | n | n
CCCNC(=O)C[C@H]1C[C@H]2c3cc(NC(=O)C4CCOCC4)ccc3O[C@H]2[C@@H](CO)O1 | n | x | n | x | x | x | x
C[C@H]1CN([C@@H](C)CO)C(=O)c2cc(NS(=O)(=O)c3ccc(Cl)cc3)ccc2O[C@@H]1CN(C)Cc1ccc(C(F)(F)F)cc1 | n | u | n | 111.2 | n | n | 102.8
C[C@@H]1CN([C@H](C)CO)C(=O)c2cccc(NC(=O)C3CCCCC3)c2O[C@H]1CN(C)S(=O)(=O)c1cccs1 | n | n | n | x | x | x | x
C[C@@H]1CN([C@@H](C)CO)C(=O)c2cc(C#CC3CCCC3)cnc2O[C@@H]1CN(C)C(=O)Nc1ccccc1 | n | n | n | x | x | x | x
O=C(C[C@H]1CC[C@@H]2[C@H](COC[C@@H](O)CN2CC2CCOCC2)O1)N1CCOCC1 | x | n | n | x | x | x | x
COCCNC(=O)C[C@H]1C[C@@H]2c3cc(NC(=O)COC)ccc3O[C@@H]2[C@@H](CO)O1 | n | n | n | x | x | x | x
C[C@H](CO)N1C[C@H](C)[C@@H](CN(C)Cc2ccccc2F)Oc2cc(C#CCN(C)C)ccc2S1(=O)=O | n | 104.8 | n | 104.9 | n | 55.2 | 104.3
O=C(C[C@H]1CC[C@@H]2[C@H](COC[C@H](O)CN2Cc2cccc(C(F)(F)F)c2)O1)NCc1ccccc1 | n | n | n | x | x | x | x
C[C@@H]1CCCCO[C@@H](CN(C)CC2CCCCC2)[C@@H](C)CN([C@@H](C)CO)C(=O)c2cc(NC(=O)Nc3ccccc3)ccc2O1 | n | 125 | n | 104 | n | n | 103
COc1ccc(NC(=O)Nc2ccc3c(c2)C(=O)N([C@H](C)CO)C[C@H](C)[C@@H](CN(C)CC2CCCCC2)OCCCC[C@H](C)O3)cc1 | n | 96 | n | 105 | 112 | n | 105
Cc1ccc(S(=O)(=O)Nc2ccc3c(c2)C(=O)N([C@H](C)CO)C[C@H](C)[C@@H](CN(C)S(=O)(=O)c2ccc(F)cc2)OCCCC[C@@H](C)O3)cc1 | n | x | n | x | x | x | x
C[C@@H]1CN([C@@H](C)CO)C(=O)c2cc(NS(=O)(=O)c3ccc(Cl)cc3)ccc2O[C@@H](C)CCCCO[C@H]1CN(C)S(=O)(=O)c1ccc(F)cc1 | n | 105 | n | 104 | n | n | n
C[C@@H]1CN([C@H](C)CO)C(=O)c2cc(NS(=O)(=O)c3ccc(Cl)cc3)ccc2O[C@@H]1CN(C)C(=O)Nc1ccc(C(F)(F)F)cc1 | x | n | n | x | x | x | x
Cc1ccccc1-c1ccc([C@H]2[C@@H](CO)N3CCCCN(C(=O)Nc4ccc(F)cc4)C[C@@H]23)cc1 | n | 104.1 | n | 106.8 | n | n | 55.6
SMILES | C diff growth | T cruzi growth-1 | Pf Dd2 growth | T cruzi growth-2 | T cruzi growth-3 | 3T3 cytotox | NIH3T3 tox 2
Cc1ccc(S(=O)(=O)N(C)C[C@H]2Oc3cc(Br)ccc3S(=O)(=O)N([C@H](C)CO)C[C@@H]2C)cc1 | n | 110.1 | n | 107.0 | n | n | 60.6
CC=Cc1ccc2n(c1=O)C[C@@H]1[C@@H](CO)[C@H](C(=O)N(C)C)[C@H]2N1CC1CC1 (mixture of isomers) | n | n | n | x | x | x | x
CC(C)C#Cc1ccc2c(c1)O[C@H](CN(C)Cc1cccnc1)[C@@H](C)CN([C@H](C)CO)S2(=O)=O | n | 107 | n | 108 | 104 | n | 102
Cc1ccccc1-c1ccc(C2[C@H]3CNC[C@@H]2N3Cc2ccc3c(c2)OCO3)cc1 (stereo not given in full) | n | x | n | x | x | x | x
C[C@@H]1CCCCO[C@H](CN(C)C(=O)Nc2ccc(F)cc2)[C@@H](C)CN([C@H](C)CO)C(=O)c2cc(NC(=O)NC3CCCCC3)ccc2O1 | n | n | n | x | x | x | x
Cc1ccccc1-c1ccc([C@@H]2[C@@H](CO)N3CCCCN(C(=O)Nc4ccccc4)C[C@@H]23)cc1 | n | n | n | x | x | x | x
COc1ccccc1C#Cc1ccc([C@H]2[C@H](CO)N3CCCCN(S(C)(=O)=O)C[C@@H]23)cc1 | n | u | n | 105.9 | n | 38.5 | 69.8
COc1ccc(CN(C)C[C@H]2OCCCC[C@H](C)Oc3ccc(NS(=O)(=O)c4ccc(F)cc4)cc3C(=O)N([C@@H](C)CO)C[C@H]2C)cc1 | n | 103 | n | 105 | n | n | 103
C[C@H]1CN([C@@H](C)CO)C(=O)c2cccc(NC(=O)c3ccncc3)c2O[C@@H]1CN(C)Cc1ccc(Cl)c(Cl)c1 | n | n | n | x | x | x | x
C[C@@H]1CN([C@@H](C)CO)C(=O)c2cc(-c3ccccc3F)cnc2O[C@@H]1CN(C)C(=O)CN(C)C | n | n | n | x | x | x | x
CCCNC(=O)N(C)C[C@H]1Oc2cc(-c3cncnc3)ccc2S(=O)(=O)N([C@H](C)CO)C[C@H]1C | n | x | n | x | x | x | x
C[C@@H]1CCCCO[C@@H](CN(C)S(=O)(=O)c2ccc(Cl)cc2)[C@H](C)CN([C@H](C)CO)C(=O)c2cc(NC(=O)NC3CCCCC3)ccc2O1 | n | n | x | x | x | x | x
Cn1cnc(CCNC(=O)C[C@H]2CC[C@@H]3[C@H](COC[C@H](O)CN3C(=O)Nc3ccc(C(F)(F)F)cc3)O2)c1 | n | u | n | n | n | n | n
C/C=C/c1ccc([C@@H]2[C@H]3CN(S(=O)(=O)c4ccccc4)CCCCN3[C@H]2CO)cc1 | n | n | n | x | x | x | x
CCCc1cn(CC[C@@H]2CC[C@H](NC(=O)Nc3ccccc3F)[C@@H](CO)O2)nn1 | x | n | n | x | x | x | x
CN(C)CCCNC(=O)C[C@H]1CC[C@@H]2[C@H](COc3ccc(NS(C)(=O)=O)cc3C(=O)N2C)O1 | n | n | n | x | x | x | x
COc1ccc(NC(=O)N2CCCCN3[C@H](C2)[C@H](c2ccc(C#Cc4ccccn4)cc2)[C@@H]3CO)cc1 | n | n | n | x | x | x | x
